Measurements as given in ChEMBL document CHEMBL3988442, “University of Dundee, Small-Polar-MMV Screening Library” (2021).
The whole screen tested about 48,000 compounds, of which about 13,000 (27%) showed an effect of 50% or more. The list shows a part of the results.

Test system: Wolbachia pipientis
Experiment: Anti-Wolbachia Cell-Based Screen
Format: functional
Parameters: scale not given: in the data most compounds retested in dose-response had high values
Details: 5 µM

Row | Compound | Percent Effect [%]
1 | O=C(NCc1ccc(-n2cncn2)nc1)N(CC1CCOC1)C1CC1 (stereo not drawn) | 4.835
2 | COc1coc(CN2CCCC(CCc3ccc(F)c(F)c3)C2)cc1=O (stereo not drawn) | 29.51
3 | Cc1nc(C)c(CC(=O)N2CCC(c3ccn4nccc4n3)CC2)s1 | 148.4
4 | CN(C)CCOc1ccccc1N1CCN(C(=O)c2ccoc2)CC1 | -4.916
5 | CN(CC(N)=O)S(=O)(=O)c1ccc(F)cc1Cl | 0.3339
6 | Cc1cnc(-c2nc(C3CCCN(Cc4cccs4)C3)no2)cn1 (stereo not drawn) | 85.43
7 | Cc1ccc(N2C[C@H]3OCC[C@H]3[C@H](C(=O)NC3CCCC3)C2)nn1 | 11.3
8 | c1cnnc(N2CCCC2CNCc2nc(C3CC3)no2)c1 (stereo not drawn) | 6.175
9 | CC(Sc1nncn1C)C(=O)NCCCOc1ccc(F)cc1 (stereo not drawn) | 7.065
10 | COc1ccccc1OCC(=O)n1nc(C)c(C)c1C | -12.46
11 | O=C(Cc1ccc(F)cc1)NS(=O)(=O)c1ccc(F)c(F)c1 | -8.123
12 | CNC(=O)CNC(=O)Nc1ccc(Br)c(F)c1 | -1.14
13 | CN(Cc1ccc(F)cc1)CC1(O)CCN(C(=O)c2ccn(C)n2)C1 (stereo not drawn) | 136.3
14 | Cc1cc(C)cc(-c2cccc(CC3(C(=O)O)CCOCC3)c2)c1 | -21.94
15 | Cn1cnc2c1CCN(CCCOc1ccc(S(C)(=O)=O)cc1)C2 | -0.429
16 | Cc1ccc(CC(=O)N2CCOC(c3ncc(CN(C)C)[nH]3)C2)s1 (stereo not drawn) | 104.7
17 | O=S(=O)(CCNCc1ccc(Cl)cc1)N1CCOCC1 | -1.046
18 | CC(C)SCc1cccc(NC2CCN(C)C2=O)c1 (stereo not drawn) | -2.094
19 | CCN(Cc1nc2c(cnn2C)c(=O)[nH]1)c1cccc(C)c1C | -14.78
20 | CCN(CC)C(=O)c1ccc(Cl)c(NC(=O)c2cc[nH]n2)c1 | 48.61
21 | Fc1cccc(C2CCCCN2Cc2nc(-c3cnccn3)no2)c1 (stereo not drawn) | -8.906
22 | O=C(O)C(F)(F)F.c1cnc(N2CCO[C@H]3[C@H](OCCN4CCCC4)CC[C@@H]32)nc1 | -8.905

Row | Compound | Percent Effect [%]
23 | CN(C)C[C@H]1C[C@@H](CO)CN(C(=O)CCc2nc(Cl)n[nH]2)C1 | -2.145
24 | CC(C)c1nccc(CN(C)Cc2cccc(-n3cccn3)c2)n1 | 104.6
25 | CN(C)c1ccc(C(=O)NCc2csc(Br)c2)cn1 | 132.1
26 | CC(=O)N1CCN2C(=O)N(Cc3ccc(F)cc3)C[C@H]2C1 | -0.8027
27 | CN(C)c1cc(C2CCCN(C(=O)c3noc4c3CCCC4)C2)ccn1 (stereo not drawn) | 145.2
28 | COc1c(CNC(C)C(=O)NC2CCCC2)c(C)nn1C (stereo not drawn) | 6.635
29 | CCc1ccc(CN(C)Cc2cnc(S(=O)(=O)CC)n2CCOC)cc1 | -8.303
30 | CNC(=O)NC(=O)CCSc1ccccc1C | -14.48
31 | CN(CCc1noc(C2CC2)n1)C(=O)CCc1cc2n(n1)CCCNC2 | 5.558
32 | FC(F)(F)c1cc(NCCCn2cccn2)nc(-c2cccnc2)n1 | 19.81
33 | Cc1cnc(N2CCc3c(CN(C)Cc4ccco4)cncc3C2)nc1 | 78.05
34 | Cc1cn2nc(N3CCCC3Cn3cccn3)sc2n1 (stereo not drawn) | 112.3
35 | Cc1nn(C)c(Cl)c1C1CCCN1C(=O)c1cnn(C)c1C1CC1 (stereo not drawn) | 93.32
36 | COc1cccc(C2CCN2C(=O)c2cnccn2)c1 (stereo not drawn) | -9.896
37 | N#CCCNC(=O)CSc1cc(F)ccc1F | 8.044
38 | COc1ccc(C(C)N2CCC(C(=O)NC3CC3)CC2)cc1Cl (stereo not drawn) | 5.354
39 | CC(C)[C@]1(O)CN(C(=O)C2(Cn3cccn3)CC2)C[C@H]1C | 94.9
40 | CN(C)Cc1ccc(C(N)=O)cc1NC(=O)c1cccc(C#N)c1 | -8.387
41 | Cc1noc(CN(Cc2ccc3c(c2)OCO3)C2CCCC2)n1 | 3.676
42 | CCCNc1ccc(C(=O)NCCc2cccc(Cl)c2)cn1 | 116.4
43 | COc1ccc(CCn2cnnc2[S+](C)[O-])cc1 (stereo not drawn) | -1.402
44 | O=C(NC1CC1)C1CCCN(c2cccc(C(F)(F)F)n2)C1 (stereo not drawn) | -13

Row | Compound | Percent Effect [%]
45 | Cc1cc(N2CCN(C3CCSCC3)CC2)n2nc(C)c(C)c2n1 | -17.53
46 | Cc1cc2n(n1)CC(CNCc1ccc(OCC3CC3)nc1)CN2 (stereo not drawn) | 93.19
47 | CC(C(=O)NCc1ccc(N2CCNC(=O)C2)cc1)n1cncn1 (stereo not drawn) | -3.383
48 | CCNC(=O)NC1CN(CC(=O)NCc2ccccc2C)C[C@@H]1OC (stereo partly drawn) | -0.1158
49 | CCn1nccc1CN(C)c1[nH]cnc2nc(C)nc1-2 | 80.56
50 | CN1CCN([C@@H]2CCN(C3CCOCC3)[C@H]2Cc2cnn(C)c2)CC1.O=C(O)C(F)(F)F.O=C(O)C(F)(F)F.O=C(O)C(F)(F)F | -4.702
51 | Cc1cc(N(C)C)nc(N2CCN(Cc3nccn3C)CC2)n1 | -14.83
52 | Cc1cc(CN2CCN(c3ccc4nncn4n3)C(C)C2)no1 (stereo not drawn) | 0.8559
53 | CNc1nc(C(=O)N2CCCN(c3ccnc(C)c3)CC2)cs1 | 103.6
54 | Cc1occc1C(=O)N1CC[C@@H]2[C@@H](CO[C@H]2CNS(C)(=O)=O)C1 | -7.18
55 | Cc1nn(CC(C)C)c(N(C)C)c1CNCc1ccnn1C | 113.6
56 | Cc1nc(C)n(CC2CCCN(Cc3ccc(F)cc3C#N)C2)n1 (stereo not drawn) | 96.96
57 | CC(=O)NC[C@@]1(COc2cnccn2)C[C@@H](O)[C@@H](O)C1.Cl | -2.09
58 | COCc1noc(-c2nn(-c3ccccc3F)c3c2CCC3)n1 | -4.596
59 | O=C1CC(C(=O)O)C2(CCN(C(=O)NCc3ccc(Cl)cc3)CC2)N1 (stereo not drawn) | 6.317
60 | CSc1nc(N)cc(N2C[C@@H]3CC[C@H](C2)N(CC2CC2)C3=O)n1 | 1.257
61 | O=c1[nH]c(N2CCCCC2)nc2c1CCN(Cc1cccnc1)C2 | 95.47
62 | COC(=O)CN1CC(c2nc(Cc3ccccc3)no2)C1.O=C(O)C(=O)O | -2.345
63 | NCCn1nc(C2CCN(Cc3ccc(Cl)c(Cl)c3)C2)c2nccnc21 (stereo not drawn) | 1.426
64 | CS(=O)(=O)N1CCC2(CCCN(CCCc3ccccc3)C2=O)C1 (stereo not drawn) | 8.67
65 | CN1CC(=O)N(c2cccnc2)CC12CCN(C(=O)C1CCCCC1)C2.O=C(O)C(F)(F)F.O=C(O)C(F)(F)F (stereo not drawn) | -22.33
66 | COC[C@H]1CC[C@H]2[C@H](CCN2S(=O)(=O)Cc2ccccc2)O1 | -8.908

Row | Compound | Percent Effect [%]
67 | CC(C)Oc1ccccc1CNC(=O)N(C)CC(F)F | -6.331
68 | O=C(CN1CCCC1Cn1cncn1)NCCc1c(F)cccc1F (stereo not drawn) | -7.499
69 | Cc1cnn(CC2CCCN2Cc2nnc(Cc3ccccc3)o2)c1 (stereo not drawn) | 6.561
70 | Cc1nc(Nc2ncccn2)cc(C2CCCN2C2CCOCC2)n1 (stereo not drawn) | -10.06
71 | CN1CCC(c2cnc(NCc3nccn3C)cn2)CC1 | 131.5
72 | COc1c(CNCc2nnc3n2CCCCC3)c(C(C)C)nn1C.Cl | 3.985
73 | CCC(C)NC(=O)c1coc(COc2cccc(F)c2)n1 (stereo not drawn) | -23.89
74 | CSCC(C)(O)CNC(=O)c1ccc(F)cc1Cl (stereo not drawn) | 16.17
75 | O=C(NCC1CCS(=O)(=O)C1)c1ccco1 (stereo not drawn) | 88.86
76 | CC(C)(C)n1ncc(NCC(O)c2ccc(F)c(F)c2)c(Cl)c1=O (stereo not drawn) | 100.9
77 | CC(NC(=O)COc1nc(C(C)(C)C)no1)c1ccco1 (stereo not drawn) | 8.75
78 | CSCCC(NC(=O)c1ccc2ccccc2n1)C(=O)N(C)C (stereo not drawn) | -7.928
79 | Cc1ccc(C(C(=O)N2CC(c3ccccn3)C2)N(C)C)cc1 (stereo not drawn) | 13.16
80 | Cc1cnn(CCC(=O)N2C[C@H]3CC[C@@H]2CN(CC(=O)N(C)C)C3)c1 | -5.732
81 | CCc1nc(C)c(C(C)N(C)CCc2ccccn2)s1 (stereo not drawn) | 10.86
82 | CC(C)c1nnc(NC(=O)NCc2cccnc2NCCN(C)C)s1 | -11.78
83 | CCN(C)c1ccc(CNC(=O)CCn2cc(C)cn2)cc1F | -2.464
84 | COCCCN1CC2(CCN(Cc3ncc[nH]3)CC2)CC1=O | 10.5
85 | O=C1CCCCN1CSc1nnnn1-c1ccc(Cl)cc1 | -1.778
86 | COCC1(CNC(=O)Nc2cc(F)ccc2OC)CCCC1 | -0.947
87 | CC(C)c1nc(CN2CCC(CO)CC2)cs1 | -12.85
88 | Cc1nc(NCCN2CCCC2=O)cc(C2CN(C(C)C)CCO2)n1 (stereo not drawn) | 108.1

Row | Compound | Percent Effect [%]
89 | CC(C)C1=NOC(c2nc(Cc3ccccc3)no2)C1 (stereo not drawn) | -12.61
90 | Cc1ccsc1C(=O)N1CCC(O)(CN2CCc3ccccc3C2)C1 (stereo not drawn) | 107.5
91 | O=C(NCc1ccccc1Cn1ccnc1)N1CCSCC1 | -1.657
92 | O=C(NCC1CC1)[C@@H]1CCO[C@@H]2CCN(CCc3ccccc3)C[C@H]21.O=C(O)C(F)(F)F | 103.2
93 | Cc1noc([C@H]2C[C@H]3OCC[C@H]3N(S(C)(=O)=O)C2)n1 | 101.7
94 | O=c1[nH]c(-c2ccncc2)ncc1-c1ccnc(N2CCOCC2)n1 | 98.38
95 | NC(=O)CSCCC(=O)NCC1CC1 | 101.8
96 | CCc1nsc(N2CCc3sccc3C2)n1 | 12.97
97 | COc1ccc(CN(C(=O)CCC(C)C)c2cnn(C)c2)c(OC)c1 | -10.12
98 | CC(C)n1ccnc1CN1CCCN(C(=O)c2nccnc2N)CC1 | 3.581
99 | CCCc1cc(C(=O)N(C)Cc2ccc(OC)c3ncccc23)n(C)n1 | -87.89
100 | O=C(NCCc1ccn(-c2ccccc2)n1)N1CCCC(CO)C1 (stereo not drawn) | 104.8
101 | Cc1ccc(NS(=O)(=O)c2c[nH]c3ncccc23)nc1 | 17.74
102 | O=S(=O)(NCCN1CC=CC1)c1cncc(Cl)c1 | -9.615
103 | CC(C)CN(CC(C)C)Cn1ncc2cn(-c3ccccc3)nc2c1=O | 8.982
104 | O=C(Cc1ccon1)N(CCC(F)(F)F)C1CCCC1 | -15
105 | CN(C(=O)CSc1ccccn1)C1CCCN(CCc2ccccc2)C1 (stereo not drawn) | -2.321
106 | CN(C(=O)Cc1ccc2c(c1)OCCO2)C1CCCCC1 | -4.303
107 | Cc1nc(C)n(CC2CCCN(c3ccc(C#N)cn3)C2)n1 (stereo not drawn) | 123
108 | COc1cc(F)c(C(=O)N2C[C@@H](CN(C)CCO)[C@@H](CO)C2)c(F)c1 | -8.552
